According to PubChem BioAssay (EPA / NIEHS):
Calls of active or inactive are those of the source. The calls were made as follows: active = hit-call score of the fitted dose curve at least 0.9, where 1 is the maximum; inactive = score below 0.9.

Read-out: Low-density lipoprotein receptor (LDLR), LDLR (gene 3949)
Assay: BSK_CASM3C_LDLR: BioMAP Diversity Plus: CASM3C Assay for Low-density lipoprotein receptor (LDLR) Biomarker Activity (AID 2283045);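 also: LDLR protein level on the cell surface quantified by ELISA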
Details: primary human coronary artery smooth muscle cells; actives raise or lower the signal

SMILES | AC50 | outcome
O=P(Oc1ccccc1)(Oc1ccccc1)Oc1ccccc1 | 29.5 µM (active) | 
N#Cc1cc([N+](=O)[O-])ccc1N |  | inactive
ClC(Cl)c1ccccc1 |  | inactive
Cc1ccc2c(c1N)C(=O)c1ccccc1C2=O |  | inactive
CCNc1nc(Cl)nc(NC(C)(C)C)n1 |  | inactive
O=C(O)C(Cl)Cl |  | inactive
CCCCC(CC)COP(=O)(Oc1ccccc1)Oc1ccccc1 (stereo not drawn) |  | inactive
OCC(F)(F)OC(F)(F)C(F)(F)OC(F)(F)CO |  | inactive
c1cc2c3c(cccc3c1)CC2 |  | inactive
COP(N)(=S)OC |  | inactive
CCCCC(CC)COC(=O)c1c(Br)c(Br)c(Br)c(Br)c1C(=O)OCC(CC)CCCC (stereo not drawn) |  | inactive
O=C(O)C(F)(F)OC(F)(F)C(F)(F)OC(F)(F)C(=O)O |  | inactive
O=P1(N(CCCl)CCCl)NCCCO1 (stereo not drawn) |  | inactive
N#Cc1c(-c2ccc(Cl)cc2)[nH]c(C(F)(F)F)c1Br | 20 µM (active) | 
C=CC(=O)OCC(CC)(COC(=O)C=C)COC(=O)C=C |  | inactive
O=C(O)C=CC(F)(C(F)(F)F)C(F)(F)F |  | inactive
OCC1CO1 (stereo not drawn) |  | inactive
CC(Cl)CN(C)C (stereo not drawn) |  | inactive
CCOP(=S)(NC(C)C)Oc1ccccc1C(=O)OC(C)C (stereo not drawn) |  | inactive
CCOS(=O)(=O)OCC |  | inactive
CCC(C)(C)c1ccc(O)cc1 |  | inactive
Cc1c([N+](=O)[O-])cc2c(c1[N+](=O)[O-])C(C)(C)CC2(C)C | 5.44 µM (active) | 
CCCN(CCC)c1c([N+](=O)[O-])cc(C(C)C)cc1[N+](=O)[O-] | 20 µM (active) | 
Cc1cccc(N)c1 |  | inactive
c1ccc2c(c1)Nc1ccccc1S2 |  | inactive
CC(Cl)(Cl)C(=O)O |  | inactive
O=S(=O)(F)C(F)(F)C(F)(F)C(F)(F)C(F)(F)C(F)(F)C(F)(F)C(F)(F)C(F)(F)F |  | inactive

Read-out: Monocyte Chemoattractant Protein-1 (MCP1), CCL2 (gene 6347)
Assay: BSK_CASM3C_MCP1: BioMAP Diversity Plus: CASM3C Assay for Monocyte Chemoattractant Protein-1 (MCP1) Biomarker Activity (AID 2283046);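 also: MCP-1 level quantified by ELISA 24 h after dosing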
Details: primary human coronary artery smooth muscle cells; actives raise or lower the signal

SMILES | outcome | AC50
O=P(Oc1ccccc1)(Oc1ccccc1)Oc1ccccc1 | inactive | 
N#Cc1cc([N+](=O)[O-])ccc1N | inactive | 
ClC(Cl)c1ccccc1 | inactive | 
Cc1ccc2c(c1N)C(=O)c1ccccc1C2=O | inactive | 
CCNc1nc(Cl)nc(NC(C)(C)C)n1 | inactive | 
O=C(O)C(Cl)Cl | inactive | 
CCCCC(CC)COP(=O)(Oc1ccccc1)Oc1ccccc1 (stereo not drawn) | inactive | 
OCC(F)(F)OC(F)(F)C(F)(F)OC(F)(F)CO | inactive | 
c1cc2c3c(cccc3c1)CC2 | inactive | 
COP(N)(=S)OC | inactive | 
CCCCC(CC)COC(=O)c1c(Br)c(Br)c(Br)c(Br)c1C(=O)OCC(CC)CCCC (stereo not drawn) | inactive | 
O=C(O)C(F)(F)OC(F)(F)C(F)(F)OC(F)(F)C(=O)O | inactive | 
O=P1(N(CCCl)CCCl)NCCCO1 (stereo not drawn) | inactive | 
N#Cc1c(-c2ccc(Cl)cc2)[nH]c(C(F)(F)F)c1Br |  | 0.0939 µM (active)
O=P(OCC(Br)CBr)(OCC(Br)CBr)OCC(Br)CBr (stereo not drawn) | inactive | 
C=CC(=O)OCC(CC)(COC(=O)C=C)COC(=O)C=C |  | 2.54 µM (active)
O=C(O)C=CC(F)(C(F)(F)F)C(F)(F)F | inactive | 
OCC1CO1 (stereo not drawn) | inactive | 
CC(Cl)CN(C)C (stereo not drawn) | inactive | 
CCOP(=S)(NC(C)C)Oc1ccccc1C(=O)OC(C)C (stereo not drawn) | inactive | 
CCOS(=O)(=O)OCC | inactive | 
CCC(C)(C)c1ccc(O)cc1 | inactive | 
Cc1c([N+](=O)[O-])cc2c(c1[N+](=O)[O-])C(C)(C)CC2(C)C | inactive | 
CCCN(CCC)c1c([N+](=O)[O-])cc(C(C)C)cc1[N+](=O)[O-] | inactive | 
Cc1cccc(N)c1 | inactive | 
c1ccc2c(c1)Nc1ccccc1S2 | inactive | 
CC(Cl)(Cl)C(=O)O | inactive | 
O=S(=O)(F)C(F)(F)C(F)(F)C(F)(F)C(F)(F)C(F)(F)C(F)(F)C(F)(F)C(F)(F)F | inactive | 

Read-out: not listed separately
Assay: BSK_CASM3C_Proliferation: Cell Proliferation Assessment in the BioMAP Diversity Plus: CASM3C Assay (AID 2283047);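 also: sulforhodamine B total protein stain as relative cell number at 560 nm; sub-confluent cells exposed 48 h before staining; fitted both ways against DMSO so gain or loss of cell number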
Details: primary human coronary artery smooth muscle cells

SMILES | AC50 | outcome
O=P(Oc1ccccc1)(Oc1ccccc1)Oc1ccccc1 | 26 µM (active) | 
N#Cc1cc([N+](=O)[O-])ccc1N |  | inactive
ClC(Cl)c1ccccc1 |  | inactive
Cc1ccc2c(c1N)C(=O)c1ccccc1C2=O |  | inactive
CCNc1nc(Cl)nc(NC(C)(C)C)n1 | 4.52 µM (active) | 
O=C(O)C(Cl)Cl |  | inactive
CCCCC(CC)COP(=O)(Oc1ccccc1)Oc1ccccc1 (stereo not drawn) |  | inactive
OCC(F)(F)OC(F)(F)C(F)(F)OC(F)(F)CO |  | inactive
c1cc2c3c(cccc3c1)CC2 |  | inactive
COP(N)(=S)OC |  | inactive
CCCCC(CC)COC(=O)c1c(Br)c(Br)c(Br)c(Br)c1C(=O)OCC(CC)CCCC (stereo not drawn) |  | inactive
O=C(O)C(F)(F)OC(F)(F)C(F)(F)OC(F)(F)C(=O)O |  | inactive
O=P1(N(CCCl)CCCl)NCCCO1 (stereo not drawn) |  | inactive
N#Cc1c(-c2ccc(Cl)cc2)[nH]c(C(F)(F)F)c1Br | 0.779 µM (active) | 
O=P(OCC(Br)CBr)(OCC(Br)CBr)OCC(Br)CBr (stereo not drawn) | 3.51 µM (active) | 
C=CC(=O)OCC(CC)(COC(=O)C=C)COC(=O)C=C | 2.84 µM (active) | 
O=C(O)C=CC(F)(C(F)(F)F)C(F)(F)F |  | inactive
OCC1CO1 (stereo not drawn) |  | inactive
CC(Cl)CN(C)C (stereo not drawn) |  | inactive
CCOP(=S)(NC(C)C)Oc1ccccc1C(=O)OC(C)C (stereo not drawn) |  | inactive
CCOS(=O)(=O)OCC |  | inactive
CCC(C)(C)c1ccc(O)cc1 |  | inactive
Cc1c([N+](=O)[O-])cc2c(c1[N+](=O)[O-])C(C)(C)CC2(C)C |  | inactive
CCCN(CCC)c1c([N+](=O)[O-])cc(C(C)C)cc1[N+](=O)[O-] | 31.7 µM (active) | 
Cc1cccc(N)c1 |  | inactive
c1ccc2c(c1)Nc1ccccc1S2 |  | inactive
CC(Cl)(Cl)C(=O)O |  | inactive
O=S(=O)(F)C(F)(F)C(F)(F)C(F)(F)C(F)(F)C(F)(F)C(F)(F)C(F)(F)C(F)(F)F |  | inactive
